By AC50 is commonly meant the midpoint of the concentration-response curve, whichever way the signal moves.

The source of these data is PubChem BioAssay (EPA / NIEHS).

The source holds several records for some structures; these can differ, active in one and inactive in another. Active and inactive are the calls of the source. How the source made its calls: active means hit-call score of the fitted dose curve at least 0.9, where 1 is the maximum; inactive means score below 0.9.

Read-out in experiment [1]: TIMP metallopeptidase inhibitor 2 (TIMP2), TIMP2 (gene 7077)
Description: BSK_KF3CT_TIMP2: BioMAP Diversity Plus: KF3CT Assay for TIMP metallopeptidase inhibitor 2 (TIMP2) Biomarker Activity (AID 2283071). The note with it: primary human keratinocytes with fibroblasts; actives raise or lower the signal. An outline of the steps:
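Co-culture of human primary keratinocytes and foreskin fibroblasts, measured 24 h after chemical dosing. TIMP-2 quantified by ELISA and fitted in both directions relative to DMSO. Cytotoxicity checked in parallel cultures by SRB total-protein staining.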

Read-out in experiment [2]: Transforming growth factor beta 1 (TGFb1), TGFB1 (gene 7040)
Kind of experiment: BSK_KF3CT_TGFb1: BioMAP Diversity Plus: KF3CT Assay for Transforming growth factor beta 1 (TGFb1) Biomarker Activity (AID 2283072). The note with it: primary human keratinocytes with fibroblasts; actives raise or lower the signal. Summed up: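 Human keratinocyte/foreskin fibroblast co-culture; TGF-b1 measured by ELISA 24 h after dosing, fitted bidirectionally versus DMSO. Cytotoxicity checked in parallel cultures by total protein (SRB staining, 560 nm).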

Read-out in experiment [3]: C-C motif chemokine 2 (Homo sapiens) (UniProt P13500)
Description: BSK_KF3CT_MCP1: BioMAP Diversity Plus: KF3CT Assay for Monocyte Chemoattractant Protein 1 (MCP1/CCL2) Biomarker Activity (AID 2283073). The note with it: primary human keratinocytes with fibroblasts; actives raise or lower the signal. An outline of the steps:
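KF3CT skin co-culture (keratinocytes/foreskin fibroblasts), 24 h post-dose; MCP-1 by ELISA; gain/loss of signal fit bidirectionally vs DMSO baseline.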

Read-out in experiment [4]: Matrix Metallopeptidase 9 (MMP9), MMP9 (gene 4318)
Description: BSK_KF3CT_MMP9: BioMAP Diversity Plus: KF3CT Assay for Matrix Metallopeptidase 9 (MMP9) Biomarker Activity (AID 2283074). The note with it: primary human keratinocytes with fibroblasts; actives raise or lower the signal. An outline of the steps:
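Human keratinocyte/foreskin fibroblast co-culture; compound added; 24 h; MMP-9 by ELISA; bidirectional fit vs DMSO baseline.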

Read-out in experiment [5]: urokinase plasminogen activator (uPA), PLAU (gene 5328)
Kind of experiment: BSK_KF3CT_uPA: BioMAP Diversity Plus: KF3CT Assay for urokinase plasminogen activator (uPA) Biomarker Activity (AID 2283075). The note with it: primary human keratinocytes with fibroblasts; actives raise or lower the signal. Summed up:
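ELISA readout of uPA, analyzed for signal gain or loss relative to DMSO, from a human primary keratinocyte–foreskin fibroblast co-culture measured 24 h after chemical treatment.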

Read-out in experiment [6]: CD40, CD40 (gene 958)
Description: BSK_LPS_CD40: BioMAP Diversity Plus: LPS Assay for CD40 Biomarker Activity (AID 2283076). The note with it: primary human HUVEC with PBMC; actives raise or lower the signal. Summed up:
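ELISA readout of CD40 in HUVEC/PBMC co-culture (BSK_LPS system), 24 h post-dosing; bidirectional curve fit, DMSO baseline; parallel SRB total-protein staining for cytotoxicity.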

Read-out in experiment [7]: E-selectin (Homo sapiens) (UniProt P16581)
Kind of experiment: BSK_LPS_Eselectin: BioMAP Diversity Plus: LPS Assay for Eselectin Biomarker Activity (AID 2283077). The note with it: primary human HUVEC with PBMC; actives raise or lower the signal. An outline of the steps: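 ELISA readout of E-selectin, 24 h post-dose, HUVEC + PBMC co-culture (LPS system). Gain or loss of signal vs DMSO baseline, bidirectional fit.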

Read-out in experiment [8]: Interleukin-8 (IL8), CXCL8 (gene 3576)
Kind of experiment: BSK_LPS_IL8: BioMAP Diversity Plus: LPS Assay for Interleukin-8 (IL8) Biomarker Activity (AID 2283078). The note with it: primary human HUVEC with PBMC; actives raise or lower the signal. Summed up: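 HUVEC + PBMC co-culture, LPS-activated; test chemicals dosed, IL-8 read by ELISA at 24 h. Bidirectional curve fit vs DMSO baseline (gain or loss of signal).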

Experiment [9] can be described thus: BSK_LPS_SRB: Viability Assessment in the BioMAP Diversity Plus: LPS Assay (AID 2283079).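 Further: total protein by sulforhodamine B absorbance as a cytotoxicity measure; measured one day after compound addition; fitted in both directions against DMSO so loss or gain of signal counts.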 The note with it: primary human HUVEC with PBMC. Summed up:
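HUVEC + PBMC co-culture, LPS-stimulated; compound 24 h. 10% TCA fix, 0.1% SRB stain, A560. Bidirectional fit vs DMSO.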

Read-out in experiment [10]: Interleukin-1 alpha (IL1a), IL1A (gene 3552)
Kind of experiment: BSK_LPS_IL1a: BioMAP Diversity Plus: LPS Assay for Interleukin-1 alpha (IL1a) Biomarker Activity (AID 2283080). The note with it: primary human HUVEC with PBMC; actives raise or lower the signal. An outline of the steps: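 HUVEC/PBMC co-culture, LPS system; 24 h after dosing; IL-1a by ELISA; gain or loss of signal fitted bidirectionally vs DMSO baseline.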

Read-out in experiment [11]: Macrophage colony-stimulating factor (MCSF), CSF1 (gene 1435)
Kind of experiment: BSK_LPS_MCSF: BioMAP Diversity Plus: LPS Assay for Macrophage colony-stimulating factor (MCSF) Biomarker Activity (AID 2283083). The note with it: primary human HUVEC with PBMC; actives raise or lower the signal. Summed up: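 HUVEC + PBMC co-culture (human primary), 24 h post-dose; M-CSF by ELISA; gain/loss of signal fitted bidirectionally vs DMSO baseline.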

Read-out in experiment [12]: Tissue Factor, F3 (gene 2152)
Description: BSK_LPS_TissueFactor: BioMAP Diversity Plus: LPS Assay for Tissue Factor Biomarker Activity (AID 2283084). The note with it: primary human HUVEC with PBMC; actives raise or lower the signal. An outline of the steps:
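HUVEC/PBMC co-culture, LPS-activated; CD142 ELISA read 24 h post-dose; bidirectional curve fit vs DMSO negative control.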

Read-out in experiment [13]: Tumor necrosis factor (Homo sapiens) (UniProt P01375)
Description: BSK_LPS_TNFa: BioMAP Diversity Plus: LPS Assay for Tumour Necrosis Factor alpha (TNFa) Biomarker Activity (AID 2283085). The note with it: primary human HUVEC with PBMC; actives raise or lower the signal. Summed up: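 Human umbilical vein endothelial cells co-cultured with PBMC and stimulated with LPS. TNFa was measured by ELISA 24 h after chemical dosing, fitted bidirectionally relative to DMSO.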

Read-out in experiment [14]: Vascular cell adhesion molecule 1 (VCAM1), VCAM1 (gene 7412)
Kind of experiment: BSK_LPS_VCAM1: BioMAP Diversity Plus: LPS Assay for Vascular cell adhesion molecule 1 (VCAM1) Biomarker Activity (AID 2283086). The note with it: primary human HUVEC with PBMC; actives raise or lower the signal. An outline of the steps:
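Human umbilical vein endothelial cells co-cultured with PBMC and stimulated with LPS; VCAM-1 measured by ELISA 24 h after dosing. Bidirectional curve fitting against DMSO baseline; cytotoxicity tracked in parallel by SRB total-protein staining.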

Read-out in another experiment: CD38, CD38 (gene 952)
Kind of experiment: BSK_SAg_CD38: BioMAP Diversity Plus: SAg Assay for CD38 Biomarker Activity (AID 2283087). The note with it: primary human HUVEC with PBMC; actives raise or lower the signal. An outline of the steps: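 Human HUVEC plus PBMC co-culture stimulated with superantigen; CD38 measured by ELISA 24 h after chemical dosing. Fluorescence read-out, bidirectional fit against DMSO; cytotoxicity tracked in parallel by SRB and Alamar Blue.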

Read-out in experiment [15]: CD40, CD40 (gene 958)
Description: BSK_SAg_CD40: BioMAP Diversity Plus: SAg Assay for CD40 Biomarker Activity (AID 2283088). The note with it: primary human HUVEC with PBMC; actives raise or lower the signal. An outline of the steps: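 HUVEC/PBMC co-culture, 24 h post-dose; CD40 by ELISA, fluorescence intensity; bidirectional fit vs DMSO negative control.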

Read-out in the next experiment: CD69, CD69 (gene 969)
Description: BSK_SAg_CD69: BioMAP Diversity Plus: SAg Assay for CD69 Biomarker Activity (AID 2283089).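 On AC50: cell surface CD69 protein quantified by ELISA with fluorescence detection.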 The note with it: primary human HUVEC with PBMC; actives raise or lower the signal. An outline of the steps:
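Values derive from bidirectional fitting relative to DMSO vehicle. Cells: umbilical vein endothelium plus peripheral blood mononuclear cells, treated 24 h before fluorescent ELISA for CD69.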

Read-out in experiment [16]: Monocyte Chemoattractant Protein-1 (MCP1), CCL2 (gene 6347)
Description: BSK_SAg_MCP1: BioMAP Diversity Plus: SAg Assay for Monocyte Chemoattractant Protein-1 (MCP1) Biomarker Activity (AID 2283090). The note with it: primary human HUVEC with PBMC; actives raise or lower the signal. Summed up:
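MCP-1 levels in the endothelial–PBMC SAg co-culture were quantified by ELISA at 24 h post-dosing; both increases and decreases versus DMSO scored. Cytotoxicity monitored by SRB total protein in parallel cultures.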

Experiment [17] in a line: BSK_LPS_PGE2: BioMAP Diversity Plus: LPS Assay for Prostaglandin E2 (PGE2) Biomarker Activity (AID 2283082). The note with it: primary human HUVEC with PBMC; actives raise or lower the signal. Summed up:
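HUVEC plus human PBMC co-culture stimulated with LPS; secreted PGE2 quantified by ELISA 24 h after chemical dosing. Activity fitted bidirectionally against DMSO baseline; parallel SRB staining (0.1% SRB after 10% TCA fixation, 560 nm) flags overt cytotoxicity.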

Tumor necrosis factor (Homo sapiens), sequence (P01375 whole entry, looked up): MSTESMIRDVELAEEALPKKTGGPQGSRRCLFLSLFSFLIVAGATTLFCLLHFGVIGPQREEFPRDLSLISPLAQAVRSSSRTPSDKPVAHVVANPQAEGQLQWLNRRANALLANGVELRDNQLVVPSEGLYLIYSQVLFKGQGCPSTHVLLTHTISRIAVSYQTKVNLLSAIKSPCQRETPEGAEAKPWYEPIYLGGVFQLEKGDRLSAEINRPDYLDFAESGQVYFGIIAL
E-selectin (Homo sapiens), sequence (P16581 whole entry, looked up): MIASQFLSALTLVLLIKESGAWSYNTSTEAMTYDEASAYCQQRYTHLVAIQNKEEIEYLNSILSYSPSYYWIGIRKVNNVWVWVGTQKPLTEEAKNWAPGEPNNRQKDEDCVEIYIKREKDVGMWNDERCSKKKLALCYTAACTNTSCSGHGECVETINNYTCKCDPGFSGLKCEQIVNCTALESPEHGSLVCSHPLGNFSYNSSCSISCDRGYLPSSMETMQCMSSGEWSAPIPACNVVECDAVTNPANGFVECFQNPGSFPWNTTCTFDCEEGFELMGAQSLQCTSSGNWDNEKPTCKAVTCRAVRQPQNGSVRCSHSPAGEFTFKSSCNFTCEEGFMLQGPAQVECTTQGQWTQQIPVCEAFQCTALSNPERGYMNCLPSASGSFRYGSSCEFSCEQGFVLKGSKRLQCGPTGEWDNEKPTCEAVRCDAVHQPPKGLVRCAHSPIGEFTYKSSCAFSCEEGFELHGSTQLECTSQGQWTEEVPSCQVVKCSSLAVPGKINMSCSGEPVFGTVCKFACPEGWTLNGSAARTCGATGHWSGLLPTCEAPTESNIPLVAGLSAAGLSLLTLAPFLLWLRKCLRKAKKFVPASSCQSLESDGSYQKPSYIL

As for `CCC(C)(C)c1ccc(O)cc1`, the outcome in experiment [1] is “inactive”; in experiment [2], “inactive”; in experiment [3], “inactive”; in [4], “inactive”; in experiment [5], “inactive”; with CD40, CD40 (gene 958) [6], “inactive”. Moreover, the result in experiment [7], in experiment [8], in experiment [9], in experiment [10], in [11] and in [12] was inactive. In addition, the outcome in [13] was “inactive”; in experiment [14], “inactive”; with CD38, CD38 (gene 952) it was “inactive”; with CD40, CD40 (gene 958) [15], “inactive”; in the experiment with CD69, CD69 (gene 969) it was “inactive”; in [16] it was “inactive”.
As for `COC(=O)C(F)(F)C(F)(F)OC(F)(C(F)(F)F)C(F)(F)OC(F)=C(F)F` (stereo not given), the outcome in experiment [1] was “inactive”; in experiment [3] it was “inactive”; in experiment [4] it was “inactive”; in experiment [5] it was “inactive”; in the experiment with CD40, CD40 (gene 958) [6], “inactive”; in experiment [7] it was “inactive”. Further, the result in experiment [8], in experiment [9], in [10], in experiment [12], in experiment [13] and in [14] was inactive. Moreover, the outcome in the experiment with CD38, CD38 (gene 952) is “inactive”; with CD40, CD40 (gene 958) [15] it was “inactive”; with CD69, CD69 (gene 969), “inactive”; in experiment [16], “inactive”. Further, in the experiment with CD38, CD38 (gene 952), the half-maximal activity concentration (AC50) is 0.864 µM (active).
`OCC(F)(F)OC(F)(F)C(F)(F)OC(F)(F)C(F)(F)OC(F)(F)CO`: the outcome in experiment [1] was “inactive”; in experiment [3] it was “inactive”; in [4], “inactive”; in experiment [5] it was “inactive”; with CD40, CD40 (gene 958) [6] it was “inactive”; in experiment [7] it was “inactive”. Also, the result in experiment [8], in experiment [9], in experiment [10], in [17], in experiment [12] and in experiment [13] was inactive. For the same compound, the outcome in experiment [14] is “inactive”; with CD38, CD38 (gene 952), “inactive”; in the experiment with CD40, CD40 (gene 958) [15], “inactive”; with CD69, CD69 (gene 969), “inactive”. Further, the AC50 was 7.62 µM (active) with CD40, CD40 (gene 958) [6]; 30 µM (active) in [9]; 24.3 µM (active) with CD38, CD38 (gene 952); 30 µM (active) in the experiment with CD40, CD40 (gene 958) [15]; 12.9 µM (active) with CD69, CD69 (gene 969).
As to `O=C(O)C(F)(F)OC(F)(F)C(F)(F)OC(F)(F)C(=O)O`, the outcome was “inactive” in experiment [1]; “inactive” in experiment [3]; “inactive” in [4]; “inactive” in experiment [5]; “inactive” in the experiment with CD40, CD40 (gene 958) [6]; “inactive” in experiment [7]. The outcome was “inactive” in experiment [8]; “inactive” in [9]; “inactive” in experiment [10]; “inactive” in [12]; “inactive” in experiment [13]; “inactive” in the experiment with CD38, CD38 (gene 952). Moreover, the outcome in the experiment with CD40, CD40 (gene 958) [15] is “inactive”; with CD69, CD69 (gene 969), “inactive”.
For the compound `Cc1cccc(N)c1`, the outcome in [1] is “inactive”; in [2], “inactive”; in experiment [4], “inactive”; in [5], “inactive”; in the experiment with CD40, CD40 (gene 958) [6], “inactive”; in experiment [7], “inactive”. The result in [8], in experiment [9], in experiment [10], in [12], in experiment [13] and in [14] was inactive. Also, the outcome is “inactive” with CD38, CD38 (gene 952); “inactive” in the experiment with CD40, CD40 (gene 958) [15]; “inactive” with CD69, CD69 (gene 969); “inactive” in [16].
Regarding `CCOc1ccc(C(C)(C)COCc2cccc(Oc3ccccc3)c2)cc1`, the outcome in experiment [1] is “inactive”; in experiment [2], “inactive”; in [3], “inactive”; in experiment [4], “inactive”; in [5], “inactive”; in the experiment with CD40, CD40 (gene 958) [6] it was “inactive”. The outcome in experiment [7] was “inactive”; in experiment [8], “inactive”; in [9], “inactive”; in [11], “inactive”; with CD38, CD38 (gene 952) it was “inactive”; with CD40, CD40 (gene 958) [15], “inactive”. For the same compound, the outcome in the experiment with CD69, CD69 (gene 969) was inactive. Further, the AC50 in [13] was 1.15 µM (active).
